Holding throughout (assay): yeast three-hybrid, YBZ-1, SC-Leu-His + 0.5 mM 3-AT, 4 days
What all share (settings): tags: N-Gal4 AD-HA kept; label: inside an RPR1-promoter hybrid RNA with tandem MS2 sites; ssRNA

Test [1] addresses PUM1 PUF domain R8-KYV (Homo sapiens, UniProt Q14671 828-1176, N1122K;Q1126V). In outline: (§1)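 The interaction score is the logarithmic change in variant frequency from input to selection. It uses log2, with a pseudocount of 1 for absent variants, and frequencies came from PCR-amplified, Illumina-sequenced repeat regions. The libraries were Pumilio-1 PUF domains randomized at the three base-contacting residues per repeat, co-expressed with matching RNA elements in strain YBZ-1 (LexA–MS2 coat fusion, HIS3 reporter). Plating lasted four days on SC-Leu (input) or SC-Leu-His + 0.5 mM 3-AT (selection).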

For test [2], the target named is PUM1 PUF domain R2-SWW (Homo sapiens, UniProt Q14671 828-1176, N899S;Y900W;Q903W). Summed up: as §1
Test [3] concerns the target PUM1 PUF domain R8-EWR (Homo sapiens, UniProt Q14671 828-1176, N1122E;Y1123W;Q1126R). In outline: as §1
The target in test [4] is PUM1 PUF domain R5-SGK (Homo sapiens, UniProt Q14671 828-1176, C1007S;R1008G;Q1011K). In outline:
as §1

Test [5] addresses PUM1 PUF domain R5-KSR (Homo sapiens, UniProt Q14671 828-1176, C1007K;R1008S;Q1011R). In outline: as §1
In test [6] the target is PUM1 PUF domain R5-KGT (Homo sapiens, UniProt Q14671 828-1176, C1007K;R1008G;Q1011T). In outline: as §1
The target of test [7] is PUM1 PUF domain R5-GYL (Homo sapiens, UniProt Q14671 828-1176, C1007G;R1008Y;Q1011L). Summed up: as §1
Test [8] concerns the target PUM1 PUF domain R5-WHR (Homo sapiens, UniProt Q14671 828-1176, C1007W;R1008H;Q1011R). Summed up:
as §1

The target of test [9] is PUM1 PUF domain R5-QKA (Homo sapiens, UniProt Q14671 828-1176, C1007Q;R1008K;Q1011A). In outline:
as §1

Test [10] concerns the target PUM1 PUF domain R5-KRF (Homo sapiens, UniProt Q14671 828-1176, C1007K;Q1011F). In outline:
as §1

For test [11], the target named is PUM1 PUF domain R5-RYG (Homo sapiens, UniProt Q14671 828-1176, C1007R;R1008Y;Q1011G). Summed up:
as §1

The target of test [12] is PUM1 PUF domain R5-LYE (Homo sapiens, UniProt Q14671 828-1176, C1007L;R1008Y;Q1011E). Summed up:
as §1

Test [13] concerns the target T1, PUM1 PUF domain R6-GWM (Homo sapiens, UniProt Q14671 828-1176, N1043G;Y1044W;Q1047M).
T1 sequence: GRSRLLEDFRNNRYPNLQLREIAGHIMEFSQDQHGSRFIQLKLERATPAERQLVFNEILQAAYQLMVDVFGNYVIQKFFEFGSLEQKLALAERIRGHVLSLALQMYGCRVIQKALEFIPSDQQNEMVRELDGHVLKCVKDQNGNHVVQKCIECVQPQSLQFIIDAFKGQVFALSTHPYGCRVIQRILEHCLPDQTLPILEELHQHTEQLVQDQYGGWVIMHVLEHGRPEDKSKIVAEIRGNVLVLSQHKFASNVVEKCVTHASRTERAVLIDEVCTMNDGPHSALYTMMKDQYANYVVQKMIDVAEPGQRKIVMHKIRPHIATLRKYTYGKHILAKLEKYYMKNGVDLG
Summed up: as §1

Test [14] concerns the target PUM1 PUF domain R4-FGC (Homo sapiens, UniProt Q14671 828-1176, N971F;H972G;Q975C). In outline:
as §1

The target in test [15] is PUM1 PUF domain R3-FFL (Homo sapiens, UniProt Q14671 828-1176, C935F;R936F;Q939L). In outline:
as §1

The target of test [16] is PUM1 PUF domain R3-MRA (Homo sapiens, UniProt Q14671 828-1176, C935M;Q939A). Summed up:
as §1

Test [17] addresses PUM1 PUF domain R4-MNR (Homo sapiens, UniProt Q14671 828-1176, N971M;H972N;Q975R). In outline:
as §1

The target in test [18] is PUM1 PUF domain R4-PYE (Homo sapiens, UniProt Q14671 828-1176, N971P;H972Y;Q975E). Summed up: as §1
Test [19] deals with PUM1 PUF domain R3-RAC (Homo sapiens, UniProt Q14671 828-1176, C935R;R936A;Q939C). In outline: as §1
Test [20] concerns the target PUM1 PUF domain R3-RCR (Homo sapiens, UniProt Q14671 828-1176, C935R;R936C;Q939R). In outline: as §1

On to “GGCUAGAACUAGUGGAUCCCCCGGCGCCCGGCGGCUCGAGCCCGGGUAAGGGUAAAUAGUCUGCAUGCCGCCGGGCGCCAUGCCUGCAGGUCGACUCUAGAAAACAUG”, for which, in test [1], the binding signal is 3.44 log2 enrichment (interaction score).

On to “GGCUAGAACUAGUGGAUCCCCCGGCGCCCGGCGGCUCGAGCCCGGGUAAGUGUAAAAAGUCUGCAUGCCGCCGGGCGCCAUGCCUGCAGGUCGACUCUAGAAAACAUG”, for which the binding signal in [2] is 3.5 log2 enrichment (interaction score).

Consider “GGCUAGAACUAGUGGAUCCCCCGGCGCCCGGCGGCUCGAGCCCGGGUAAGCGUAAAUAGUCUGCAUGCCGCCGGGCGCCAUGCCUGCAGGUCGACUCUAGAAAACAUG”, for which the values for the binding signal in test [1] and in test [3] were 2.16 log2 enrichment (interaction score) and 2.45 log2 enrichment (interaction score), respectively.

As to “GGCUAGAACUAGUGGAUCCCCCGGCGCCCGGCGGCUCGAGCCCGGGUAAGUGUUAAUAGUCUGCAUGCCGCCGGGCGCCAUGCCUGCAGGUCGACUCUAGAAAACAUG”, the binding signal is 2.15 log2 enrichment (interaction score) in test [4]; 2.77 log2 enrichment (interaction score) in test [5]; 2.93 log2 enrichment (interaction score) in test [6]; 7.41 log2 enrichment (interaction score) in test [7]; 4.76 log2 enrichment (interaction score) in [8].

As to “GGCUAGAACUAGUGGAUCCCCCGGCGCCCGGCGGCUCGAGCCCGGGUAAGUGUCAAUAGUCUGCAUGCCGCCGGGCGCCAUGCCUGCAGGUCGACUCUAGAAAACAUG”, the binding signal is 0.9 log2 enrichment (interaction score) in test [4]; 4.35 log2 enrichment (interaction score) in [5]; 2.79 log2 enrichment (interaction score) in [9]; 2.59 log2 enrichment (interaction score) in [10]; 5.09 log2 enrichment (interaction score) in test [11]; 2.31 log2 enrichment (interaction score) in test [6]. Moreover, the binding signal in test [7] is 0.48 log2 enrichment (interaction score); in [8] it was 3.55 log2 enrichment (interaction score).

Turning to “GGCUAGAACUAGUGGAUCCCCCGGCGCCCGGCGGCUCGAGCCCGGGUAAGUGUAAAUAGUCUGCAUGCCGCCGGGCGCCAUGCCUGCAGGUCGACUCUAGAAAACAUG”, the binding signal in [1] was 2.77 log2 enrichment (interaction score); in [12], 3.07 log2 enrichment (interaction score); in test [3], 1.16 log2 enrichment (interaction score); in test [13], 2.52 log2 enrichment (interaction score); in [11], 2.94 log2 enrichment (interaction score); in test [14], 1 log2 enrichment (interaction score). The binding signal in test [15] is 3.27 log2 enrichment (interaction score).

“GGCUAGAACUAGUGGAUCCCCCGGCGCCCGGCGGCUCGAGCCCGGGUAAGUGUAAGUAGUCUGCAUGCCGCCGGGCGCCAUGCCUGCAGGUCGACUCUAGAAAACAUG”: in [16], the binding signal is 5.2 log2 enrichment (interaction score).

“GGCUAGAACUAGUGGAUCCCCCGGCGCCCGGCGGCUCGAGCCCGGGUAAGUGUAUAUAGUCUGCAUGCCGCCGGGCGCCAUGCCUGCAGGUCGACUCUAGAAAACAUG”: the binding signal in test [17] is 4.01 log2 enrichment (interaction score); in test [18] it was 4.08 log2 enrichment (interaction score); in test [14] it was 3.05 log2 enrichment (interaction score).

Take “GGCUAGAACUAGUGGAUCCCCCGGCGCCCGGCGGCUCGAGCCCGGGUAAGUGUAAUUAGUCUGCAUGCCGCCGGGCGCCAUGCCUGCAGGUCGACUCUAGAAAACAUG”: the results for the binding signal in test [16], in test [19] and in test [20] were 2.68 log2 enrichment (interaction score), 4.24 log2 enrichment (interaction score) and 2.77 log2 enrichment (interaction score), respectively.

Regarding “GGCUAGAACUAGUGGAUCCCCCGGCGCCCGGCGGCUCGAGCCCGGGUAAGUGUACAUAGUCUGCAUGCCGCCGGGCGCCAUGCCUGCAGGUCGACUCUAGAAAACAUG”, the figures for the binding signal in test [17], in test [18] and in test [14] were 3.28 log2 enrichment (interaction score), 0.65 log2 enrichment (interaction score) and 0.93 log2 enrichment (interaction score), respectively.

Source of the values: publication PMC8384837, “Expanding the binding specificity for RNA recognition by a PUF domain”.
